The list is not random: actives were taken first. Their share in the collection is about 1.1%.
Y pestis TopoI – Yersinia pestis topoisomerase I inhibitors, primary screen, biochemical, cleavage product accumulation, plate reader, single point | Y. pestis Topo-I cleavage product accumulation | activity, % at 10 µM | 360,000 compounds, 0.064% hits; in the data active = activity above about 50%, passing the limit was not always enough
Mtb BioA inh – M. tuberculosis BioA enzyme inhibitors, primary screen, biochemical, plate reader, single point, HTS. 360,000 compounds, 0.096% hits. inhibition, % at 9.99 µM. AID 602481, 2012. purified M. tuberculosis BioA enzyme; in the data active = inhibition above about 40%
CCHF vOTU inh-1 – CCHFV vOTU protease inhibitors, primary screen, biochemical, Pep-AMC substrate, fluorescence; inhibition, % at 11.5 µM; 370,000 compounds, 0.55% hits; Crimean-Congo hemorrhagic fever virus L polyprotein viral ovarian tumor (vOTU) protease …; also: 0% = vehicle wells with enzyme and 100% = no enzyme wells
Mtb bLac sens – beta-lactam sensitization of Mtb H37Rv, H37Rv; M. tuberculosis H37Rv growth with meropenem, percent inhibition; inhibition, % at 25 µM; 330,000 compounds, 0.27% hits; call rule not given here;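 also: growth measured after seven days incubation then overnight dye step; 0% = bacteria only wells and 100% = bacteria with antibiotic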
RecA intein inh – Mtb RecA intein splicing inhibitors, primary screen, biochemical, fluorescence, HTS; Protein RecA (Mycobacterium tuberculosis (strain ATCC 25618 / H37Rv)), P9WHJ3; cell-free RecA intein splicing; inhibition, % (test concentration not listed); 290,000 compounds, 0.75% hits; AID 2221, 2009; in the data active = inhibition above about 30%;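 also: 0% = vehicle wells and 100% = reference inhibitor control wells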
BJeLR viability – MLPCN primary cell-based screen for lethality selective to Ras in HRASV12 cells; AID 1554, 2009; inhibition, % (no concentration beside the values); 300,000 compounds, 0.17% hits; BJeLR (HRASV12) viability, CellTiter-Glo ATP luminescence, 48 h; in the data active = inhibition above about 50%
CCHF vOTU inh-2 – CCHFV vOTU protease inhibitors, confirmation, biochemical, Pep-AMC substrate, fluorescence; shares compounds with CCHF vOTU inh-1; Recombinant CCHFV vOTU; inhibition, % at 11.5 µM; 1,900 compounds, 17% hits; AID 686976, 2013
Active calls of the source: *; / = no result shown. Rule as the data show it, unless noted: active = inhibition above about 30%; inactive = the rest.

SMILES	Y pestis TopoI	Mtb BioA inh	CCHF vOTU inh-1	Mtb bLac sens	RecA intein inh	BJeLR viability	CCHF vOTU inh-2
CCNC(=O)[C@@H]1[C@@H](CO)[C@@H]2Cn3c(ccc(-c4ccccc4)c3=O)[C@@H]2N1Cc1ccccc1	/	7	/	/	/	/	/
COc1cc(C=Nn2c(-c3cc(-c4ccccc4)n[nH]3)n[nH]c2=S)ccc1OC(C)=O	/	/	30*	/	/	/	-12
CC(C)c1cn(CC[C@@H]2CC[C@H](N)[C@@H](CO)O2)nn1	/	-4	/	/	/	/	/
CCOC(=O)C1=C(C)N=C2SCCC(=O)N2C1c1ccc(OC)cc1 (stereo unspecified)	/	/	/	-11	4	0	/
Cc1cc(C)nc(OC(=O)c2ccc(Cl)cc2Cl)n1	/	/	30*	-9	6	-12	-22
CN1C(=O)c2cc(NS(=O)(=O)c3cccc(F)c3)ccc2OC[C@@H]2O[C@@H](CC(=O)N3CCc4ccccc4C3)CC[C@@H]21	/	2	/	/	/	/	/
COc1ccc(OCCCC(=O)OCC(=O)Nc2ccc(Cl)cn2)cc1	0	0	-3	0	1	-3	/
O=S(=O)(Nc1ccc(-c2csc(-c3ccccc3)n2)cc1)c1ccc(F)cc1	1	-2	12	4	-3	-4	/
CNC[C@@H]1Oc2ccc(NS(=O)(=O)c3cccs3)cc2C(=O)N([C@@H](C)CO)C[C@H]1C	/	-1	/	/	/	/	/
O=C(Nc1cccc2ccccc12)C1CCN(C(=O)NCc2ccccc2)CC1	9	0	35*	-2	4	-6	4
O=C(NCc1ccco1)c1ccccc1Nc1ccc(F)cc1	-4	-2	31*	-3	10	/	-5
COc1ccc(/C=N/Nc2nnc(C)n2N)cc1OC	-1	0	91*	11	-1	7	4
Cc1ccc(S(=O)(=O)Nc2ccc3ccccc3c2[N+](=O)[O-])cc1	0	4	35*	/	/	/	14
Cc1ccc(/C=[N+](/C)[O-])cc1	12	/	3	0	0	2	/
COC(=O)c1ccc(C(=O)N(C)C2CCCN(Cc3ccccc3F)C2)cc1 (stereo unspecified)	6	-1	0	0	1	-8	/
CCOC(=O)Nc1sc(NS(=O)(=O)c2ccc(C)cc2)nc1C	5	2	30*	9	6	-1	-10
COc1cc(C2Nc3cccc4cccc(c34)N2)ccc1O	-37	-2	41*	-1	14	-9	24
CCOC(=S)NC(=O)c1sc2ccccc2c1Cl	2	0	34*	8	13	1	-3
CN(C)c1cc(N/N=C\c2ccccc2)nc(N(C)C)n1	-7	/	14	9	6	2	/
COc1ccc(N(C(=O)c2ccco2)C(C(=O)NC2CCCCC2)c2cccs2)cc1OC (stereo unspecified)	16	/	6	-7	3	-5	/
CC(=O)c1c(C)[nH]c(C(=O)OCC(=O)NNC(=O)c2ccc([N+](=O)[O-])cc2)c1C	-2	3	35*	23	/	/	-12
CCCC#Cc1ccc([C@H]2[C@H](C#N)N(S(C)(=O)=O)[C@H]2CO)cc1	/	1	/	/	/	/	/
COc1cc(CNC2CCCC2)c(Br)cc1OC1CCCC1	6	/	4	2	0	4	/
O=C1C=C(O)c2[nH]c(=O)ccc2C1=O	-2	/	95*	/	/	/	67*
O=C(NCc1ccc(F)cc1)[C@@H]1[C@@H](CO)[C@@H]2Cn3c(ccc(C4=CCCCC4)c3=O)[C@H]1N2	/	-4	/	/	/	/	/

Screening results (PubChem)
